FBW7 activator: human FBW7 E3 ligase activation, primary screen; Q969H0; AlphaScreen FBW7–phospho-cyclin E peptide binding, activator screen; normalized activity (activation), % at 26.1 µM; 650,000 compounds, 0.13% hits; in the data active means normalized activity above about 1.9%;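 further: purified mutant Fbw7 with reduced substrate affinity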
MITF primary: blocks human microphthalmia-associated transcription factor | O75030 | AlphaScreen MITF homodimerization, bead proximity signal | inhibition, % at 2.6 µM | 650,000 compounds, 0.91% hits | AID 1259374; in the data active means inhibition above about 50%;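 further: 0% = vehicle wells with protein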
GPR151 activ: activators of human GPR151 | Q8TDV0 | PathHunter beta-arrestin GPR151 cells, luminescence | activation, % at 11.2 µM | 650,000 compounds, 1% hits | AID 1508602; in the data active means activation above about 4.9%;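 further: 0% = median of compound wells and 100% = cells with positive control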
Target sequence (Q8TDV0 whole entry, looked up): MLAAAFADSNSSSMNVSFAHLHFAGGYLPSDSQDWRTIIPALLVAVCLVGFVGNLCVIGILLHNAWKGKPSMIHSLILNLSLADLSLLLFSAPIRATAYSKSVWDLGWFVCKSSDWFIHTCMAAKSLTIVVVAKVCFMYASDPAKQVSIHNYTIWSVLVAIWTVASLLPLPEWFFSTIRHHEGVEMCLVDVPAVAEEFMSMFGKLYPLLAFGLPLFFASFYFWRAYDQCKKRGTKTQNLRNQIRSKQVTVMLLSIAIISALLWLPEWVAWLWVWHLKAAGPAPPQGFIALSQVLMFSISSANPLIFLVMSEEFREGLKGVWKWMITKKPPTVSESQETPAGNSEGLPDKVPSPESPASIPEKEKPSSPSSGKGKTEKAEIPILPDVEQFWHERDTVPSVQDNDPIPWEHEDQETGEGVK
TEAD-YAP inh: TEAD-YAP interaction inhibition. HEK-TIYL cells, TEAD-Gal4/YAP UAS-luciferase luminescence. inhibition, % at 9.12 µM. 640,000 compounds, 1.4% hits. AID 1259422; in the data active means inhibition above about 32%;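 further: 0% = median of test compound wells and 100% = reference inhibitor wells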
* = called active by the depositor; . = no result given. Only some compounds are listed: those with a hit (about 3.4% of all), similar ones and a draw of the others.

SMILES	FBW7 activator	MITF primary	GPR151 activ	TEAD-YAP inh
COc1ccc(OC)c(C(C)NC(=O)Nc2ccc(F)cc2F)c1 (stereo not drawn)	1	4	-1	6
O=C(Nc1ccc2[nH]ncc2c1)c1ccc(OC2CCN(Cc3ccccc3)CC2)nc1	0	21	1	44*
O=C(CC(=O)N/N=C/c1cccc([N+](=O)[O-])c1)N/N=C/c1cccc([N+](=O)[O-])c1	0	8	0	17
CCOc1ccc(S(=O)(=O)Nc2ccccc2Br)c2cccnc12	0	7	1	-6
COc1ccc(N2C(=O)c3ccc(C(=O)O)cc3C2=O)c([N+](=O)[O-])c1	0	0	0	-7
Cc1ccc(C(C)(C)C)cc1S(=O)(=O)Nc1cc(C(=O)O)cc(C(=O)O)c1	0	-6	1	-1
Cc1c(C(=O)NC2=NCCS2)oc2ccccc12	0	-25	-6	38*
COc1ccc(S(=O)(=O)Nc2ccc(OC)c(OC)c2)cc1Cl	0	-2	2	38*
O=C(N1CCOCC1)N1CCN(S(=O)(=O)N2CCCC2)CC1	0	-8	1	0
COc1ccc2nc(Nc3nc(-c4cccnc4)cs3)sc2c1	0	14	0	4
O=C(COC(=O)c1cccc(F)c1)Nc1ncc(C(F)(F)F)cc1Cl	0	18	-2	4
c1ccc2cc(OCCCN3CCCC3)ccc2c1	0	-4	-1	-53
NC(=O)c1ccc(-c2nc(NCCCN3CCCC3=O)c3ncn(-c4ccccc4)c3n2)cc1	0	14	1	55*
O=C(CCNS(=O)(=O)c1cccc(C(F)(F)F)c1)OCc1nc2ccccc2s1	1	-2	-2	10
CC(NC(=O)CCSCCC(=O)NC(C)c1ccccc1)c1ccccc1 (stereo not drawn)	0	6	-2	-7
CSc1ncccc1C(=O)Nc1ccc(C(C)=O)cc1	0	3	-1	-16
CCN(CC)S(=O)(=O)c1cc(C(=O)OCC(=O)NCc2ccccc2)ccc1F	0	14	-1	1
Cc1c(C(C)NC(=O)CCc2cccs2)cnn1-c1ccccn1 (stereo not drawn)	0	-5	3	-12
C=CCOC(=O)COc1ccc2c(-c3cc4ccccc4oc3=O)cc(=O)oc2c1	0	-4	3	-11
O=C(CCl)Nc1ccc(Cl)c(C(F)(F)F)c1	0	-1	2	39*
CC(C)n1cnc2c(NC3CCN(Cc4ccccc4)CC3)nc(-c3cccc(N)c3)nc21	0	11	2	90*
O=C(Cc1ccc(F)cc1)N/N=C/c1c(O)n(-c2ccccc2Cl)c(=O)c2ccccc12	-1	19	-2	60*
CC1=C(C(=O)OC(C)C)C(c2cccs2)C2=C(CC(c3ccccc3)CC2=O)N1 (stereo not drawn)	0	-23	-2	42*
CCOCCCNC(=O)c1ccc2c(c1)nc(C)n2-c1cc(C)ccc1OC	0	-3	2	15
O=c1cc2oc3cc(O)c(O)cc3c(-c3ccccc3[N+](=O)[O-])c-2cc1O	0	114*	-1	6
SMILES	FBW7 activator	MITF primary	GPR151 activ	TEAD-YAP inh
O=C(CN1CCCC(c2ncncc2-c2ccncc2)C1)N1CCc2ccccc21 (stereo not drawn)	0	18	0	-2
CC(=O)c1ccc(NC(=O)CCCC(=O)Nc2ccc(C(C)=O)cc2)cc1	0	-1	1	-22
Nc1ccc(-c2nc3ccc(C(=O)O)cc3s2)cc1	0	-10	-9	75*
CC1(C(=O)O)NCCc2cc(O)c(O)cc21 (stereo not drawn)	0	66*	0	.
CC1=CC2=NC(=O)/C(=C\c3cc(C)n(-c4cc(C)cc(C)c4)c3C)C(=N)N2O1	0	4	1	55*
COc1cccc(Cc2cc(C(=O)N3CCN(C(=O)c4ccco4)CC3)on2)c1	0	-16	0	-52
CCCCOc1ccc(C(=O)N/C(=C\c2ccco2)C(=O)OC)cc1	0	10	0	-3
CCNc1nc(C#N)nc(N2CCCCC2)n1	0	3	2	41*
COc1ccc(C(=O)c2cc([N+](=O)[O-])ccc2N2CCOCC2)cc1	0	-6	1	60*
COc1cccc2c(SCC(=O)Nc3ccc4c(c3)OCO4)nccc12	1	0	-1	48*
NC(=O)c1ccc2nc(-c3ccccc3)sc2c1	0	1	-11	73*
O=C(O)c1ccc(Nc2nc(-c3ccc(O)c(O)c3)cs2)cc1	0	92*	-2	-4
O=C(CSc1nc2ccccc2c(=O)n1CC1CCC(C(=O)N2CCN(c3ccccc3)CC2)CC1)NCCc1ccccc1 (stereo not drawn)	0	13	0	21
COc1ccc(NC(=O)CCN2C(=O)c3ccncc3C2=O)cc1	0	-10	-1	-8
Cc1ccc(N2C(=O)/C(=C/c3ccc(N(C)C)cc3)N=C2c2ccccc2F)c(C)c1	0	-10	2	68*
CCOC(=O)c1c(NC(=O)c2cc(Cl)ccc2OC)sc(C(=O)OC)c1C	0	-4	0	7
COc1ccccc1NS(=O)(=O)c1ccc(Br)c(C(=O)Nc2ccccc2)c1	0	11	2	5
COc1cc(OC)cc(C(=O)c2c(N)sc3c2CCCC3)c1	0	-11	0	3
Cc1cccc(NC(=O)CSc2nc3c(c(-c4ccco4)c2C#N)CCCC3)c1	0	4	2	16
CC(CC(=O)N1CCN(c2ccc([N+](=O)[O-])cc2)CC1)c1ccccc1 (stereo not drawn)	0	4	-2	-6
Cc1sc(NC(=O)CN(C(=O)c2ccccc2)C2CCCCC2)c(C(N)=O)c1C	0	10	-1	36*
Cn1c(=O)cc(OCCCC(=O)Nc2ccc(Oc3ccccc3)cc2)c2ccccc21	0	10	-1	-5
CN1CCN(c2c(CN3CCCC3)c(=O)oc3ccccc23)CC1	0	-6	-1	-1
CN1CCN(S(=O)(=O)c2ccc(Oc3ccc(CO)cc3)nc2)CC1	0	-10	0	1
N#CCSc1ccc2nnc(-c3ccccn3)n2n1	3.8*	7	0	-8
SMILES	FBW7 activator	MITF primary	GPR151 activ	TEAD-YAP inh
CC(C)(C)C(=O)Nc1ccc(C(=O)Nc2cccc(I)c2)cc1	0	17	-1	-10
COc1cc([N+](=O)[O-])ccc1N/C=C/C(=O)c1ccco1	0	15	0	71*
Cc1cccc(C(C)(C)C)c1OCCOCCN1CCOCC1	0	30	3	-3
O=C(/C=C\c1ccco1)Nc1cc([N+](=O)[O-])ccc1F	0	10	1	60*
O=C(CCl)Nc1ccc(OC(F)(F)F)cc1	0	6	0	34*
COc1ccc(-n2cc(-c3ccccc3)c3c(N4CCN(Cc5ccccc5)CC4)ncnc32)cc1	0	2	-1	7
CCCNc1ccnc2c(-c3ccc(N(C)C)cc3)cnn12	-1	13	-1	8

Assay outcomes from PubChem.
